Among the data in PubChem BioAssay AID2625 (National Center for Advancing Translational Sciences (NCATS), 2010) are outcome values, retold here.

Results filed as inconclusive are left out. Active and inactive are the calls of the source. The call rests on the fitted dose curve; in most records, active means well fitted curve in the direction sought with a large enough effect; inconclusive means small, poorly fitted or top-dose-only effect, or effect the other way, or another doubt; inactive means no such curve, though single readings can be large or run the other way.

Pyruvate kinase PKLR (Homo sapiens), sequence (P30613 whole entry, looked up): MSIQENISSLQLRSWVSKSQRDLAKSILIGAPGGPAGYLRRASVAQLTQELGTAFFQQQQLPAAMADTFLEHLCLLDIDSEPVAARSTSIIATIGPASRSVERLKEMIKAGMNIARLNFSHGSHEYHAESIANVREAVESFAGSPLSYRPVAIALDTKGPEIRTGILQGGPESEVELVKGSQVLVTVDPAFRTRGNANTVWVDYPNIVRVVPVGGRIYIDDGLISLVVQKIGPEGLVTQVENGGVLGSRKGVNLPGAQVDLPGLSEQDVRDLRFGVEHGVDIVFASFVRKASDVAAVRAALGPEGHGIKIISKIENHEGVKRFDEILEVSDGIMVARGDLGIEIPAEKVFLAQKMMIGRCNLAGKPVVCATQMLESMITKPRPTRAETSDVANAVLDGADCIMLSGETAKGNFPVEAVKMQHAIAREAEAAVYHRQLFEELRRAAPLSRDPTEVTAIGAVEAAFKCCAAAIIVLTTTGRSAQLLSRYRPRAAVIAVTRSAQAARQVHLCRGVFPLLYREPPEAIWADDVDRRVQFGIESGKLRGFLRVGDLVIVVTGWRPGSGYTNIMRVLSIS

This assay addresses Pyruvate kinase PKLR (Homo sapiens) (UniProt P30613). Briefly: Secondary LDH Assay for Activators of Human Liver Pyruvate Kinase: for Probe SAR. Particulars: purified hPK-L, LDH-coupled NADH fluorescence kinetic; series mostly up to 58.2 µM. The text has this: NIH Chemical Genomics Center [NCGC]
Matthew G. Vander Heiden, M.D., Ph.D. [Harvard Medical School, 77 Avenue Louis Pasteur, Boston, MA 02115]
Human pyruvate kinase liver (hPK-L)enzyme was supplied as a highly purified (>95% pure) preparation from Harvard Medical School and a secondary assay was used to evaluate compounds. This assay couples the formation of pyruvate from hPK-R using lactate dehydrogenase (LDH) and NADH. The depletion of NADH is followed in a fluorescent-based kinetic assay that follows the formation of pyruvate to lactate, as catalyzed LDH. Pyruvate kinase substrates, PEP and ADP, were present in the assay at 0.1 mM and 4 mM respectively. In this kinetic assay initial rates were determined by following the fluorescence of NADH depletion.
NCGC Assay Protocol Summary:
Three uL of substrate mix (final concentration, 50 mM Tris-Cl pH 8.0, 200 mM KCl, 15 mM MgCl2, 0.1 mM PEP, 4.0 mM ADP, and 0.2 mM NADH) was dispensed into black-solid 1536 well plates. 23 nL of compounds were delivered by a pin tool and 1 uL of enzyme mix (final concentrations, 10 nM hPK-L and 1 uM of LDH) was added. Plates were immediately placed in ViewLux (Perkin Elmer) and NADH fluorescence was determined at 30 second exposure intervals for between 3 and 6 minutes. Data were normalized to the uninhibited and EC100 activation using known activators such as fructose-bis-phosphate.
In the case of `Cc1ccc(NS(=O)(=O)c2ccc3c(c2)CCC(=O)N3)cc1C`, the compound was classed as inactive.

On to `O=S1(=O)N=C(Oc2ccccc2)c2ccccc21`, for which the compound was called inactive.

Regarding `Cc1cc2c(s1)c1cnn(Cc3ccccc3F)c(=O)c1n2C`, the result was inactive.

As to `O=C1CCc2cc(S(=O)(=O)NCc3ccccc3)ccc2N1`, the call was inactive.

Consider `O=C1CCc2cc(S(=O)(=O)Nc3cccc(Br)c3)ccc2N1`, for which the call was inactive.

For `O=C1c2ccccc2C(=O)N1Cc1ccncc1`, the result was inactive.

Regarding `O=C1CCc2cc(S(=O)(=O)Nc3cc(F)cc(Cl)c3)c(F)cc2N1`, the compound was classed as inactive.

Take `O=C1CCc2cc(S(=O)(=O)Nc3ccc(Cl)c(Cl)c3)c(F)cc2N1`: the compound was called inactive.

For `Cc1cc(N2C(=O)c3ccccc3C2=O)n[nH]1`, the result was inactive.

As for `O=C1CCc2cc([S+](=O)([O-])Nc3ccc(N[S+](=O)([O-])c4ccc5c(c4)CCC(=O)N5)cc3)ccc2N1`, the result was inactive.

In the case of `Cc1ccc(NS(=O)(=O)c2cc3c(cc2N2CCC2)NC(=O)CC3)cc1C`, the compound was classed as inactive.

Regarding `O=C1CCc2cc(S(=O)(=O)Nc3ccc(-c4ccccc4)cc3)ccc2N1`, the compound was called inactive.

Turning to `O=C1CCc2cc(S(=O)(=O)Nc3cccc(Oc4ccccc4)c3)ccc2N1`, the result was inactive.

In the case of `Cc1ccc(NS(=O)(=O)c2ccc3c(c2)CCN(C(=O)C(F)(F)F)C3)cc1C`, the result was inactive.

Take `COc1cccc(OC2=NS(=O)(=O)c3ccccc32)c1`: the result was inactive.

With `Cc1ccc(NS(=O)(=O)c2cc3c(cc2N(C)C)NC(=O)CC3)cc1C`, the result was inactive.

As for `O=S(=O)(c1ccc2c(c1)OCCO2)N1CCN(S(=O)(=O)c2c(F)cccc2F)CC1`, the compound was called inactive.

`O=C1c2ccccc2C(=O)N1Cc1cccnc1`: the compound was called inactive.

Turning to `O=C1c2ccccc2C(=O)N1c1ccc2ccccc2n1`, the compound was called inactive.

For the compound `O=C1c2ccccc2C(=O)N1c1ncccc1O`, the outcome was inactive.

`COc1cccc(N2C(=O)c3ccccc3C2=O)n1`: the call was inactive.

As to `Cc1ccc2nc(-c3ccc(C)o3)c(Nc3ccc4c(c3)OCO4)n2c1`, the result was inactive.

Consider `Cc1ccc(NS(=O)(=O)c2ccc(Cl)cc2)cc1C`, for which the compound was classed as inactive.

`O=C1c2ccccc2C(=O)N1c1ccc(O)cc1`: the compound was called inactive.

`Cn1c2cc(S(C)=O)sc2c2cnn(Cc3cccc(O)c3)c(=O)c21` (stereo not given): the result was inactive.

On to `Cc1ccc(N2C(=O)c3ccccc3C2=O)c(C)c1`, for which the result was inactive.

As to `O=C1CCc2cc(S(=O)(=O)Nc3ccc(F)c(Cl)c3)ccc2N1`, the compound was called inactive.

In the case of `Cc1ccn2c(NC3CCCCC3)c(-c3ccc(C)o3)nc2c1`, the compound was called inactive.

`COc1ccc(NS(=O)(=O)c2ccc3c(c2)CCC(=O)N3)cc1`: the compound was called inactive.

In the case of `O=C1c2ccccc2C(=O)N1c1cccc2cccnc12`, the call was inactive.

On to `Cc1ccc(NS(=O)(=O)c2ccc3c(c2)CCC(C)(C)O3)cc1C`, for which the outcome was inactive.

`O=C1CCc2cc(S(=O)(=O)Nc3cccc4ccccc34)ccc2N1`: the compound was called inactive.

In the case of `O=C1CCc2cc(S(=O)(=O)Nc3ccccc3-c3ccccc3)ccc2N1`, the compound was classed as inactive.

Consider `CC(=O)N1CCc2cc(S(=O)(=O)Nc3ccc(C)c(C)c3)ccc21`, for which the outcome was inactive.

As for `Cc1ccccc1NS(=O)(=O)c1ccc2c(c1)CCC(=O)N2`, the compound was classed as inactive.

As to `O=C1c2ccccc2C(=O)N1c1cccnc1`, the compound was classed as inactive.

Regarding `O=C1CCc2cc(S(=O)(=O)Nc3ccc4ccccc4c3)ccc2N1`, the compound was called inactive.

For the compound `Cc1ccc(NS(=O)(=O)c2cc3c(cc2-c2ccsc2)NC(=O)CO3)cc1C`, the outcome was inactive.

As for `Nc1cccc(S(=O)(=O)N2CCCN(S(=O)(=O)c3ccc4c(c3)OCCO4)CC2)c1`, the outcome was inactive.

For the compound `COc1ccc(S(=O)(=O)Nc2ccc(C)c(C)c2)cc1`, the result was inactive.
